From PubChem BioAssay
Hits are enriched below; roughly 5.4% of the tested compounds scored in any of these assays.
FXN GAA850 act: activators of GAA850 frataxin (FXN) promoter; AID 540364; activation, % at 6 µM; 0.56% of 360,000 active; HEK293 lucGAA850 FXN promoter luciferase reporter, 24 h; percent of 10 µM SAHA response;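 active = activation above the average of all compounds screened plus 3 SD, cutoff fixed separately per campaign, cut at about 7.5% in these data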;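 also: 0% = DMSO wells and 100% = 10 µM SAHA wells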
DAX1 inh: NR0B1 (DAX1) inhibition | HEK293 Gal4-DAX1 luciferase reporter, luminescence | inhibition, % at 6.75 µM | 0.99% of 340,000 active | AID 504766 | P51843;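 active = inhibition above the mean over all tested compounds plus 3 SD, cut at about 4.2% in these data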;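 also: 0% = DAX1-transfected cells with DMSO and 100% = empty-vector control cells with DMSO; inhibition shows as a rise in luminescence from relieved DAX1 repression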
Target sequence (P51843 207-470 limits assumed): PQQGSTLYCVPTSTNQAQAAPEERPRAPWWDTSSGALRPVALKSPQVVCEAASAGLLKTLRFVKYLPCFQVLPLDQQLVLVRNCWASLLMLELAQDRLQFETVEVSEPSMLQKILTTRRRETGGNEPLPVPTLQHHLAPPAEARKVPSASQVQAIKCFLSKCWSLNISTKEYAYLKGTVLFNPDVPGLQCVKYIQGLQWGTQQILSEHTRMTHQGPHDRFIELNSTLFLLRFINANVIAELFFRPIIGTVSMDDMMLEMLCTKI
HSF-1 act: increases HSF-1 driven luciferase reporter signal | NIH3T3-HGL HSF-1 luciferase reporter, MG132, 8 h; 100% = twice DMSO control signal | activation, % at 9 µM | 1.7% of 300,000 active;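 active = mean replicate activation of at least 50% with a set share of replicates each reaching 50%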;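 also: 0% = median of the neutral control wells and 100% = twice that signal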
AHR activator: human AHR activation | AHR-responsive luciferase reporter cells, luminescence | activation, % at 5 µM | 2.5% of 320,000 active | AID 2796; in the data active = activation above about 47%;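 also: 0% = vehicle wells and 100% = reference agonist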
HSF1 inh: HSF1 inhibition | 0.77% of 300,000 active | NIH3T3-HGL HSE-luciferase, MG132-induced, luminescence 8 h; active compounds read low | activity change, negative = inhibition, % at 7.5 µM (by protocol);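 active = more than half of replicate wells show activity change below -50%, luminescence cut by over half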;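 also: luciferase reports HSF-1 transcriptional activity via heat shock element; 0% = median of DMSO wells and -100% = zero luminescence signal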
AHR act confirm: human AHR activation, confirmation; shares compounds with AHR activator; human cells, AHR-responsive luciferase reporter, luminescence; activation, % at 9 µM; 87% of 2,300 active; in the data active = activation above about 49%;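 also: HepG2 hepatoma cells carrying a DRE-driven firefly luciferase reporter; 0% = vehicle wells and 100% = reference agonist wells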
PXR act counter: counter-screen for AHR activators: human PXR activators | 88% of 2,300 active | activation, % at 11.6 µM | cell-based PXR reporter, luciferase luminescence | AID 434939 | shares compounds with AHR activator; in the data active = activation above about 11%;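 also: human hepatoma DPX-2 cells expressing full-length human PXR; 0% = DMSO and 100% = reference agonist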
Target sequence (O75469 whole entry, looked up): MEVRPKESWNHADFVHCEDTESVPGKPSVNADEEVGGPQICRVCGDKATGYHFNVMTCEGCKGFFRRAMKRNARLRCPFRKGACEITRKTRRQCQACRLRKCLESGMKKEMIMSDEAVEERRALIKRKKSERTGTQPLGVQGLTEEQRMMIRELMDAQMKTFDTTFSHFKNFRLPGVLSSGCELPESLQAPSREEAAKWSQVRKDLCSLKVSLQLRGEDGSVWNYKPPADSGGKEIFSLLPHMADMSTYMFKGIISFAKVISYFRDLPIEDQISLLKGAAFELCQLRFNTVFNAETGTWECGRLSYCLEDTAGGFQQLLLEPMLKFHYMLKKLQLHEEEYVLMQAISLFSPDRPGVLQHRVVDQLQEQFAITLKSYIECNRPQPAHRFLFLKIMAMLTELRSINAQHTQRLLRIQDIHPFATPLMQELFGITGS
GAA30 counter: GAA30 FXN promoter activation counter-screen; shares compounds with FXN GAA850 act; HEK293 lucGAA30 FXN promoter luciferase, 24 h; DMSO = 0%, 5 µM ipriflavone = 100%; activation, % at 6 µM; 66% of 1,900 active;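 active = mean activation above the mean of solvent-only control wells plus 3 SD, cut at about 22% in these data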;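 also: counterscreen of GAA850 promoter hits where activity marks nonselective or luminescence artifacts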
FXN GAA850 conf: confirmation of GAA850 frataxin (FXN) promoter activators; shares compounds with FXN GAA850 act; HEK293 lucGAA850 FXN promoter luciferase reporter, 24 h; 100% = activation by SAHA; activation, % at 6 µM; 86% of 1,900 active;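 active = mean activation above a set limit taken from the primary screen, cut at about 8% in these data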;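 also: 0% = DMSO wells and 100% = 10 µM SAHA wells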
The depositor's hits bear a star.

How did COc1ccc2oc3c(c2c1)NC(=O)CN=C3c1ccccc1 do in these assays?
FXN GAA850 act: -0.4; DAX1 inh: -0.8; HSF-1 act: 24.0; AHR activator: 13.0; HSF1 inh: 7.5

How did CCC1([N+](=O)[O-])COP(N)(=O)OC1 (centres undefined) do in these assays?
FXN GAA850 act: 0.2; DAX1 inh: 0.4

What do the screens show for `C[C@]12CCC(=O)C[C@H]1CC[C@@H]1[C@@H]2CC[C@]2(C)C(=O)CC[C@@H]12`?
FXN GAA850 act: 1.8; DAX1 inh: 3.0; AHR activator: 1.9

What do the screens show for `Cn1cccc1/C=C1\C(=O)NC(=O)N(Cc2ccccc2)C1=O`?
FXN GAA850 act: 8.0*; DAX1 inh: 0.1; HSF-1 act: -5.8; AHR activator: 3.1; HSF1 inh: -6.0; GAA30 counter: -7.1; FXN GAA850 conf: 24.4*

What do the screens show for `CCCCn1c(=O)c(C(=O)NCCc2ccccc2)c(O)c2ccccc21`?
FXN GAA850 act: 0.7; DAX1 inh: 5.1*; HSF-1 act: 0.3; AHR activator: 10.6; HSF1 inh: 1.2

Results for C=CC12CN(C)C3C4COC(CC41)C1(C(=O)Nc4ccccc41)C32 (centres undefined) ?
FXN GAA850 act: -1.5

How did O=c1[nH]cnc2nc(-c3ccc(N(CCCl)CCCl)cc3)[nH]c12 do in these assays?
FXN GAA850 act: 9.0*; DAX1 inh: 0.7; GAA30 counter: 90.8*; FXN GAA850 conf: 56.3*

Results for CCCC1(CC(C)C)C(=O)NC(=S)NC1=O ?
FXN GAA850 act: -1.4; DAX1 inh: -0.1

Results for CN(C)C(=S)SSC(=S)N(C)C ?
FXN GAA850 act: 27.4*; DAX1 inh: -0.2; HSF-1 act: 12.7; AHR activator: -0.8; HSF1 inh: -1.3; GAA30 counter: -117.9; FXN GAA850 conf: -33.7

What do the screens show for `CCNC(=O)C1OC(n2cnc3c(N)ncnc32)C(O)C1O` (centres undefined)?
FXN GAA850 act: 10.1*; DAX1 inh: 0.4; HSF-1 act: -25.8; AHR activator: -0.1; HSF1 inh: -12.3; GAA30 counter: 17.6; FXN GAA850 conf: 25.8*

Results for COc1ccc2c(c1)/C(=C/c1cnc[nH]1)C(=O)N2 ?
FXN GAA850 act: 43.2*; DAX1 inh: -3.2; HSF-1 act: 32.2; AHR activator: 248.3*; HSF1 inh: 31.7; AHR act confirm: 49.2*; PXR act counter: 14.9*; GAA30 counter: 116.1*; FXN GAA850 conf: 75.6*

Results for O=C(c1cc(Cl)cc(Cl)c1)N1Cc2ccccc2-n2nncc2C1 ?
FXN GAA850 act: -0.2; DAX1 inh: -0.1

What do the screens show for `CN(C)c1ccc(N=Cc2c(O)n(CCC3=CCCCC3)c(=O)[nH]c2=O)cc1`?
FXN GAA850 act: 24.6*; DAX1 inh: -0.6; HSF-1 act: 14.0; AHR activator: 4.2; HSF1 inh: 5.4; GAA30 counter: 2.2; FXN GAA850 conf: 6.5

What do the screens show for `S=P(NCCNP(=S)(N1CC1)N1CC1)(N1CC1)N1CC1`?
FXN GAA850 act: -3.1; DAX1 inh: -1.5

Results for CC(C)(C)n1cc(C(=O)c2ccccc2OCCCF)cn1 ?
FXN GAA850 act: 1.2; DAX1 inh: -1.9; HSF-1 act: -0.8; AHR activator: 2.8; HSF1 inh: 0.9

How did NC(=O)Nc1ccc(C(=O)OCC(=O)Nc2ccc(Cl)cc2C(=O)c2ccccc2)cc1 do in these assays?
FXN GAA850 act: 4.8; DAX1 inh: -0.2; HSF-1 act: 31.1; AHR activator: 93.3*; HSF1 inh: -5.1; AHR act confirm: 5.3; PXR act counter: 14.3*

What do the screens show for `O=c1cccc2n1CC1CC2CN(Cc2c(Cl)cccc2Cl)C1` (centres undefined)?
FXN GAA850 act: 0.8; DAX1 inh: 0.7; HSF-1 act: 41.3; AHR activator: -5.3; HSF1 inh: 28.3

How did CCN(CC)c1ccc(N=Cc2c(O)n(CCC3=CCCCC3)c(=O)[nH]c2=O)cc1 do in these assays?
FXN GAA850 act: 3.9; DAX1 inh: 0.9; HSF-1 act: 5.8; AHR activator: 1.9; HSF1 inh: -1.8

How did CN1C(=O)c2ccccc2NC(=O)[C@]12O[C@@H]2c1ccccc1 do in these assays?
FXN GAA850 act: 13.1*; DAX1 inh: 2.0; HSF-1 act: 1.2; AHR activator: 2.8; HSF1 inh: -6.2; GAA30 counter: 20.1; FXN GAA850 conf: 5.1

What do the screens show for `O=c1cccc2n1CC1CC2CN(c2nc(N3CCCCC3)nc(N3CCCCC3)n2)C1` (centres undefined)?
FXN GAA850 act: 11.1*; DAX1 inh: -0.1; HSF-1 act: 58.4*; AHR activator: 2.4; HSF1 inh: 16.8; GAA30 counter: 32.4*; FXN GAA850 conf: 12.3*

Results for CC(N)Cc1c[nH]c2c1ccc1ccccc12 (centres undefined) ?
FXN GAA850 act: 0.4; DAX1 inh: 0.1; HSF-1 act: 20.0; AHR activator: 48.8*; HSF1 inh: 4.6

How did COC(=O)[C@@H]1[C@@H](C(=O)OC)C2(c3ccccc3-c3ccccc32)N(c2ccc(Cl)cc2)N1C#N do in these assays?
FXN GAA850 act: 13.0*; DAX1 inh: -2.1; HSF-1 act: -95.6; AHR activator: -1.0; HSF1 inh: -95.8*; GAA30 counter: -96.1; FXN GAA850 conf: -18.8

Results for CN1CCC(c2c[nH]c3ccc(O)cc23)CC1 ?
FXN GAA850 act: -0.6; DAX1 inh: -0.1

How did Cc1ccc(Cn2cc(C=O)c3ccccc32)cc1 do in these assays?
FXN GAA850 act: -4.1; DAX1 inh: -1.9; HSF-1 act: 6.9; AHR activator: -7.9; HSF1 inh: 2.4

How did c1ccc2c(c1)[nH]c1cnccc12 do in these assays?
FXN GAA850 act: 0.4; DAX1 inh: -0.1; HSF-1 act: -18.9; AHR activator: 14.8; HSF1 inh: -3.5

Results for CC(C)NS(=O)(=O)c1ccc(OCC(=O)N2CCN(C)CC2)cc1 ?
FXN GAA850 act: -0.4; DAX1 inh: 4.4*; HSF-1 act: 1.1; AHR activator: 5.1; HSF1 inh: -6.1

How did CN1OC[C@@H]2CN[C@H](c3ccc(Br)cc3)C[C@@H]21 do in these assays?
FXN GAA850 act: -0.4; DAX1 inh: 0.3

How did Cc1ccnc(-n2c(C)nc3ccccc3c2=O)c1 do in these assays?
FXN GAA850 act: 2.2; DAX1 inh: 2.3; HSF-1 act: 2.0; AHR activator: 13.2; HSF1 inh: -5.0
